Screens from PubChem.
G9a inh: inhibitors of human histone lysine methyltransferase G9a. G9a H3K9 monomethylation, AlphaScreen, 2 h. Potency, µM (top dose mostly 102 µM), hits mostly inhibitors. AID 504332. hit rate 8.8% among 350,000; note: nearly all actives have a fitted effect of over 75% in size
Target sequence (Q96KQ7 913-1193 limits assumed): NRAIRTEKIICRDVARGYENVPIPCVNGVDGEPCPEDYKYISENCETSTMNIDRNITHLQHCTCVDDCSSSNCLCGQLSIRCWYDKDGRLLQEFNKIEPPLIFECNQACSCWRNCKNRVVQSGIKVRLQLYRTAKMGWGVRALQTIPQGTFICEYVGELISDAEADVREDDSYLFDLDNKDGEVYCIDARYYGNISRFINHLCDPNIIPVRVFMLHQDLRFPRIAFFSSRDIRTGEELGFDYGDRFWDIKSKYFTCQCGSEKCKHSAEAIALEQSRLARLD
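Chemiluminescent proximity detection of H3K9 monomethylation, read after 10 min bead incubation in the dark. Reaction: 20 nM G9a, 500 nM biotin-H3K9 peptide, 20 uM SAM cofactor, 2 h, room temperature, following 15 min enzyme-compound preincubation.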
HP1b binding inh: inhibitors of HP1-beta chromodomain binding to methylated histone tails; hit rate 0.56% among 390,000; AlphaScreen HP1-beta / biotin-H3K9me3 peptide binding; Potency, µM (top dose mostly 114 µM), hits mostly inhibitors; note: nearly all actives have a fitted effect of over 70% in size
Target sequence (P83916 whole entry, looked up): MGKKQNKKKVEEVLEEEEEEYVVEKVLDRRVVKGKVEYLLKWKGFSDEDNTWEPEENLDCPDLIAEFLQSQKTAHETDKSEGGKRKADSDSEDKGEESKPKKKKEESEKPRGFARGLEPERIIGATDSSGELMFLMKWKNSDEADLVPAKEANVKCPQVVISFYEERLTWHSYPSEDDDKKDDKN
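AlphaScreen: HP1-beta (50 nM) preformed 30 min with biotin-H3(1-18)K9me3 peptide (50 nM) in PBS pH 7.4, 0.01% Tween-20. Compound added for 30 min at RT, then streptavidin donor/nickel chelate acceptor beads (10 ug/mL) for 30 min.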
BAZ2B block: blocks human BAZ2B | AlphaScreen BAZ2B-H3K14Ac peptide displacement | Q9UIF8 | Potency, µM (titrated, usually from 114 µM), actives largely listed as inhibitors | hit rate 4.4% among 360,000 | AID 504333; note: nearly all actives have a fitted effect of over 60% in size
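BAZ2B (50 nM) with biotin-H3(5-23)K14Ac peptide (50 nM) in PBS pH 7.4, 0.01% Tween-20, preformed 30 min, then compound 30 min at room temperature; top concentration 110uM. AlphaScreen streptavidin donor/nickel chelate acceptor beads (10 ug/mL final), 20 min dark, signal read.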
JMJD2A Tudor: blocks the human JMJD2A Tudor domain; AlphaScreen JMJD2A-Tudor / H3K4me3 peptide binding; hit rate 4.4% among 390,000; O75164; Potency, µM (highest dose often 114 µM), usual class: inhibitors; note: nearly all actives have a fitted effect of over 50% in size
L3MBTL1 block: L3MBTL1 (human) inhibition; Q9Y468; AlphaScreen L3MBTL1–H3K9me1 peptide binding; Potency, µM (highest dose often 57.1 µM), hits mostly inhibitors; hit rate 0.66% among 230,000; note: nearly all actives have a fitted effect of over 60% in size
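AlphaScreen proximity signal between nickel-chelate acceptor and streptavidin donor beads (final 10 ug/mL) reports binding of 50 nM L3MBTL1 to 75 nM biotin-H3 K9me1 peptide; complex incubated with compounds 30 min at room temperature; cefsulodin titration as control.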
GLS inh: glutaminase GLS (human) inhibition; hit rate 0.21% among 410,000; Potency, µM (top dose mostly 45.5 µM), usual class: inhibitors; GLS enzymatic activity, qHTS titration; AID 624170
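hKGA in 45 mM KH2PO4 (pH 8.2), 0.02% Tween-20 with compound, then 1mM L-Glutamine (stock as added) plus glutamate oxidase/HRP/Amplex red coupling mix. Fluorescence read initially and after 30 min at RT; signal change reflects glutamate formation.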
Hits are given with their value; . = inactive; ? = inconclusive; / = not tested or not shown; ! = repeats disagree; [ ] = another dose, or the depositor's remark. Compounds with a hit are over-represented: about 10% of the library has one in this group of screens. Calls come from the whole dose curve; as a rule, active = well fitted curve in the direction sought with a large enough effect; inconclusive = small, poorly fitted or top-dose-only effect, or another doubt; inactive = no such curve, though single readings can be large; an effect the other way counts as inactive or inconclusive.

SMILES | G9a inh | HP1b binding inh | BAZ2B block | JMJD2A Tudor | L3MBTL1 block | GLS inh
CN(C)c1ccc2c(c1[N+](=O)[O-])Cc1ccccc1-2 | / | ? | / | 16µM | / | .
COc1ncc2nc(-c3ccc(F)cc3)c(=O)n(C[C@H]3CCCO3)c2n1 | .[12.7 µM] | / | / | / | / | /
O=S(=O)(c1ccccc1)N1CCN(Cc2ccccc2)CC1 | . | . | . | . | . | .
COc1ccccc1NC(=O)Cc1nnc(SCC(=O)Nc2ccccc2F)n1C | . | . | . | 11.2µM | / | .
Oc1ccc(C=NNC(=S)Nc2cccnc2)nc1 | / | . | / | 10µM | / | .
COc1cccc(-c2nc(S(=O)(=O)c3ccc(Cl)cc3)c(NCc3ccccc3)o2)c1 | . | . | . | . | / | .
Cc1ccc(CCC(=O)NCc2ccccc2)o1 | 79µM | . | . | . | . | .
O=C(COc1ccc2ccc(=O)oc2c1)NCCCn1ccnc1 | . | . | ? | . | / | .
NC(=O)/C(N=Nc1ccccc1)=N/Nc1ccccc1 | .[2.33 µM] | . | . | ? | . | .
c1ccc(-c2ccccc2OCCCN2CCOCC2)cc1 | / | ? | 18µM | 7.9µM | . | .
CCN1CCc2nc3sc(C(=O)N4CCc5ccccc5C4)c(N)c3cc2C1 | 20µM | . | ? | 79.4µM | / | .
CCc1ccc(CN2CCc3nc(N4CCN(CC)CC4)ncc3C2)cc1 | ? | . | 56µM | ? | / | .
Cc1ccc(SCC(c2ccccc2)N2CCN(CCc3ccccc3)CCC2=O)cc1 (stereo unspecified) | / | . | / | ? | / | /
N#Cc1nc(-c2cccs2)oc1NCCN1CCOCC1 | . | . | . | ? | . | .
O=C1C(c2ccc(F)cc2)N(CCc2ccccc2)C(=O)CN1C1CCCCCC1 (stereo unspecified) | . | . | . | . | / | .
Cc1ccc(-n2[nH]c(C)c(C=Nc3cc(C)ccn3)c2=O)cc1 | ? | . | . | . | . | .
COC(=O)c1ccc(NC(=O)CSc2cn(CC(=O)N3CCCCC3)c3ccccc23)cc1 | . | . | . | . | / | .
COc1ccc(NS(=O)(=O)c2ccc(C(=O)N3CCCCCC3)cc2)cc1 | / | . | / | . | . | .
Cc1nncn1-c1ccc(C(=O)Nc2cc(F)ccc2F)cc1 | . | . | . | . | / | .
Cc1cc(C(=O)CSc2cccc[n+]2[O-])c(C)n1-c1ccc(Br)cc1 | 35µM | / | 50µM | / | . | /
CC(C)(C)c1cc[n+](/C(C(=S)Nc2ccccc2F)=C(/[O-])c2ccc3c(c2)OCCO3)cc1 | ? | . | 35.5µM | ? | / | .
COCCCn1c(=O)c2sccc2n2c(CCCC(=O)Nc3cccc(C(F)(F)F)c3)nnc12 | . | . | . | . | / | .
O=C(COc1ccc([N+](=O)[O-])cc1)Nc1cccc2cccnc12 | . | . | . | . | / | .
O=[N+]([O-])c1ccc(O)c(/C=N/Nc2ccccn2)c1 | . | . | 4.47µM | ? | 12.6µM | .
CCOC(=O)c1ccc(NC(=O)c2c(NCc3sccc3C)sc3c2CCCCC3)cc1 | 8.9µM | . | 45µM | 56µM | / | .
Cc1ccc(NC(=O)CNCCCN2CCOCC2)cc1S(=O)(=O)N1CCCCC1 | 14.1µM | ? | 50.1µM | 17.8µM | . | .
CCOC(=O)N1CCN(S(=O)(=O)c2ccc(C(=O)N(CCCN(C)C)c3nc4c(C)c(C)ccc4s3)cc2)CC1 | 50µM | . | . | ? | . | .
O=c1c2c(O)cc(O)cc2oc2ccc(O)c(O[C@@H]3O[C@H](CO)[C@@H](O)[C@H](O)[C@H]3O[C@H]3O[C@H](CO)[C@@H](O)[C@H](O)[C@H]3O)c12 | .[12.7 µM] | . | . | . | . | .
Cn1cnnc1SCC(=O)Nc1cccc(S(=O)(=O)N2CCOCC2)c1 | . | . | . | . | / | .
Nc1nc2ncc(C(=O)c3cc(F)ccc3O)cc2s1 | / | . | . | . | . | .
